GLD-1 TGE inh – GLD-1-TGE RNA interaction inhibition (C. elegans); purified GLD-1 + fluorescein TGE RNA, fluorescence polarization; inhibition, % at 5.96 µM; 0.44% of 320,000 active; AID 2280;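 active = percent inhibition above a per-plate cutoff, the plate mean of test compounds plus 3 SD, cut at about 30% in these data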
BCLXL inh – inhibitors of human Bcl-xL; 0.7% of 320,000 active; AID 2129; inhibition, % at 10.9 µM; GST-Bcl-xL / FITC-Bim BH3 peptide fluorescence polarization;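 active = inhibition above the mean of all tested compounds plus 3 SD, cutoff set per campaign, cut at about 30% in these data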;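 also: inhibitors lower millipolarization by displacing the labeled peptide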
Target sequence (Q07817 whole entry, looked up): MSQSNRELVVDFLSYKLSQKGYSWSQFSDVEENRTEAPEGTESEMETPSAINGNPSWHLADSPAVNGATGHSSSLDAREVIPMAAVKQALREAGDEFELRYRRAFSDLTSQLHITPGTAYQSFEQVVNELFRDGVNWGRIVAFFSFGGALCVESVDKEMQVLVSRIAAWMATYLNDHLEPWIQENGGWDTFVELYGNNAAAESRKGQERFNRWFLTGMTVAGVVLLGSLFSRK
MEX-5 binding – C. elegans MEX-5 TCR-2 RNA binding activity; MEX-5/FITC-TCR2 RNA binding, fluorescence polarization; active compounds read low; activity score (negative = inhibition of binding), % at 10 µM; 0.38% of 300,000 active; AID 1832;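 active = inhibition past about -25% in most replicates, and total fluorescence under double the plate's negative control median, limit read from the data; inconclusive = replicates evenly split on the limit, or fluorescence at least double controls; inactive = too little inhibition in most replicates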
Target sequence (Q9XUB2 whole entry, looked up): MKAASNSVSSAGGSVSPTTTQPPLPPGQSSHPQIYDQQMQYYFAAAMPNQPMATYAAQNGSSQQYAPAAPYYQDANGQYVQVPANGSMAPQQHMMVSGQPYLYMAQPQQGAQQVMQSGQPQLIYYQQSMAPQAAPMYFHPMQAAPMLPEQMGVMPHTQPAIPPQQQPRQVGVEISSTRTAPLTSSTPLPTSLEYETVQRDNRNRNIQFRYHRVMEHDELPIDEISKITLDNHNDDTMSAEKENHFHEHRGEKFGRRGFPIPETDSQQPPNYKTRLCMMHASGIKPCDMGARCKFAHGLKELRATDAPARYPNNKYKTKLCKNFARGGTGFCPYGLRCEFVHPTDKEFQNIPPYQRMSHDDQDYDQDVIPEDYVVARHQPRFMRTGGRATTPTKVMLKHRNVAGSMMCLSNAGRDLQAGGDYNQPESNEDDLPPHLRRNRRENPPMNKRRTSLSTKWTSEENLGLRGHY
Keap1-Nrf2 PPI – inhibitors of human Keap1-Nrf2 protein-protein interaction. AID 504523. 0.15% of 340,000 active. Q14145. Keap1 Kelch-Nrf2 peptide fluorescence polarization, 1536-well. inhibition, % at 9.4 µM; in the data active = inhibition above about 12%; inconclusive = no clear call, values can overlap the other calls; inactive = below about 7.3%;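 also: human Keap1 Kelch domain with fluorescein labeled Nrf2 9mer peptide probe; higher means more block of Keap1 binding to Nrf2 peptide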
E coli Lon inh – inhibitors of E. coli Lon protease; 0.42% of 360,000 active; AID 602123; P0A9M0; inhibition, % at 7.94 µM; purified E. coli Lon protease, fluorescence polarization; in the data active = inhibition above about 13%, passing the limit was not always enough
C-LANA FP – KSHV C-LANA DNA binding inhibition. inhibition, % at 9 µM. 0.078% of 340,000 active. MBP-C-LANA/FAM-LBS DNA binding, fluorescence polarization. AID 504423;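 active = highest replicate inhibition at or above 60% at 9 µM, even if other replicates fall short; inactive = all replicates below 60% inhibition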
eLon confirm – confirmation of E. coli Lon protease inhibitors | purified E. coli Lon, fluorescence polarization | 31% of 1,400 active | shares compounds with E coli Lon inh | inhibition, % at 7.94 µM; in the data active = inhibition above about 16%
Of the large screens only hits and unclear results are named; the others gave an inactive call (follow-up assays come after a bar, where shown). An excerpt weighted towards active compounds, which were near 1.2% of everything screened.

CC(C)CCN1CCN(Cc2ccsc2)CC1CCO (stereo not given)	none
C=CCN1C(=O)c2cccc3c(N4CCCCC4)ccc(c23)C1=O	GLD-1 TGE inh 151, MEX-5 binding inconclusive, E coli Lon inh 114 | eLon confirm inactive
C=CC[C@H](CC(=O)N(CCO)Cc1ccccc1)C(=O)N[C@H](COC(=O)[C@@H](CC=C)CC(=O)OC(C)(C)C)c1ccccc1	E coli Lon inh 20 (no result: BCLXL inh, MEX-5 binding) | eLon confirm inactive
CCOC(=O)c1c(C)oc2c1c(C=NCc1ccccn1)c(O)c1ccccc12	E coli Lon inh 124 (no result: GLD-1 TGE inh, BCLXL inh, MEX-5 binding) | eLon confirm 135
CNS(=O)(=O)c1cccc(C(=O)OCC(=O)c2c(N)n(Cc3ccccc3)c(=O)n(C)c2=O)c1	none (no result: GLD-1 TGE inh, BCLXL inh, MEX-5 binding)
COc1cc(F)ccc1-c1csc(C(O)c2ccc(F)c(F)c2)n1 (stereo not given)	none (no result: GLD-1 TGE inh, BCLXL inh, MEX-5 binding, Keap1-Nrf2 PPI, C-LANA FP)
COc1ccc(S(N)(=O)=O)cc1C(=O)OCC(=O)N1CCCC(C)C1 (stereo not given)	none (no result: BCLXL inh, MEX-5 binding)
CCCCC1=CC2=C(c3ccco3)C(=O)C(C)(OC(=O)c3ccc(OC)cc3)C(=O)C2=CN1CC1CC1 (stereo not given)	E coli Lon inh 39.2 | eLon confirm 20.3
COc1ccc(Cl)cc1NC(=O)CN1CCN(S(=O)(=O)N2CCCCC2)CC1	none
O=C1C2C3C=CC(CC3)C2C(=O)N1c1ccc(F)cc1 (stereo not given)	none
NS(=O)(=O)c1ccc(Nc2nc(-c3ccc(F)cc3)cs2)cc1	none
CN(CC1CCOCC1)C(=O)CC1C(=O)NCCN1Cc1cccc(F)c1 (stereo not given)	none
COc1ccc(N(CC(=O)NCc2cccs2)S(=O)(=O)c2ccc(C(C)=O)cc2)cc1	none (no result: GLD-1 TGE inh, BCLXL inh, MEX-5 binding, Keap1-Nrf2 PPI, C-LANA FP)
Cc1ccc(NC2=CC(=O)CC(C)(C)C2)c(N)c1	E coli Lon inh 79 | eLon confirm inactive
Nc1cc2nc[nH]c2cc1N	E coli Lon inh 18 (no result: GLD-1 TGE inh, BCLXL inh) | eLon confirm inactive
O=C(NC(=S)NNS(=O)(=O)c1ccccc1)c1ccccc1[N+](=O)[O-]	E coli Lon inh 22.8 | eLon confirm inactive
O=C1c2cccc3c(N4CCCCC4)ccc(c23)C(=O)N1CCO	BCLXL inh 49, MEX-5 binding -26, E coli Lon inh 126 | eLon confirm inactive
O=S(=O)(Nc1ncccn1)c1ccc(Nc2ncnc3ccccc23)cc1	E coli Lon inh 20 | eLon confirm 81
O=C(CSc1nnc2c(n1)[nH]c1ccccc12)Nc1ccc(S(=O)(=O)Nc2ncccn2)cc1	E coli Lon inh 17.9 (no result: GLD-1 TGE inh, BCLXL inh) | eLon confirm 27.8
CCSc1nc2ccccc2c(=O)n1CCc1ccc(OC)c(OC)c1	none
Oc1cc(CNC2CCCCC2)c(O)cc1CNC1CCCCC1	E coli Lon inh 45 (no result: GLD-1 TGE inh, BCLXL inh, MEX-5 binding) | eLon confirm 17
O[C@H]1C[C@H](c2ccc(Cl)cc2)N(Cc2cccs2)C[C@@H]1n1cc(-c2ccc(F)cc2)nn1	none (no result: GLD-1 TGE inh, BCLXL inh, MEX-5 binding, Keap1-Nrf2 PPI, C-LANA FP)
CCOc1ccc(-n2c(Cc3cc(=O)[nH]c(=O)[nH]3)nnc2SCC(=O)OC)cc1	E coli Lon inh 15.8 | eLon confirm inactive
O=c1[nH]c2cc3c(cc2cc1CN(Cc1ccccc1)Cc1nnnn1Cc1ccco1)OCCO3	none (no result: GLD-1 TGE inh, BCLXL inh)
Cc1ccc(OCC(=O)N2CCN(S(C)(=O)=O)CC2)cc1	E coli Lon inh 50.4 | eLon confirm inactive
Cc1ccc(NC(=O)COCC(=O)Nc2ccc(C)cc2)cc1	none
CC(=O)Nc1nc(C)c(Oc2ccccc2)c(=O)[nH]1	E coli Lon inh 23 | eLon confirm inactive
CCCCC1=CC2=C(c3ccco3)C(=O)C(C)(OC(=O)c3ccc(OC)cc3)C(=O)C2=CN1CCCCO (stereo not given)	GLD-1 TGE inh 42.2, BCLXL inh 79.3, E coli Lon inh 37.2 | eLon confirm inactive
COC(=O)c1c(NC(=O)C2CC2)sc2c1CCN(C(C)=O)C2	none
CSCCC(NC(=O)c1ccco1)C(=O)N1CC(C)OC(C)C1 (stereo not given)	none (no result: MEX-5 binding)
O=C1C(NS(=O)(=O)c2cccs2)=C(N2CCN(c3cccc(Cl)c3)CC2)C(=O)c2ccccc21	E coli Lon inh 19.4 | eLon confirm 32.0
CCn1c2ccccc2c2cc(NS(=O)(=O)c3ccccc3C)ccc21	E coli Lon inh 14 | eLon confirm inactive
O=C1CCNc2ccc(-c3ccccc3)cc21	MEX-5 binding -67, Keap1-Nrf2 PPI 24, E coli Lon inh 73, C-LANA FP 84 | eLon confirm active
COCCNC(=O)C1(C)CCCN(C(=O)c2ccc(C(=O)OC)cc2)C1 (stereo not given)	none (no result: GLD-1 TGE inh, BCLXL inh, MEX-5 binding, Keap1-Nrf2 PPI, C-LANA FP)
COc1ccc(-c2nc(CSCC(=O)N3CCN(C)CC3)c(C)o2)cc1OC	none
Cc1ccc([C@H]2C(C(=O)O)=CC[C@@H](c3ccc(C(C)C)cc3)N2S(=O)(=O)c2ccc(C)cc2)cc1	E coli Lon inh 16.3 (no result: BCLXL inh, MEX-5 binding) | eLon confirm inactive
COc1ccc(NS(=O)(=O)c2ccc(C)c(C(=O)NNC(=O)c3ccccc3O)c2)cc1	none
COc1ccc(C(=O)Nc2ccnn2C2CCN(CC3CC=CCC3)CC2)cc1 (stereo not given)	none (no result: GLD-1 TGE inh, BCLXL inh)
Cc1ccc(C)c(C(=O)CCC(=O)OCn2nnc3ccccc3c2=O)c1	none (no result: MEX-5 binding)
Cc1ccc(S(=O)(=O)N2[C@@H](c3ccccc3)C(C(=O)O)=CC[C@H]2c2ccc(C(C)C)cc2)cc1	none (no result: MEX-5 binding)
O=C(NCCN1CCCCC1)c1cccc2c1C(=O)c1ccc(N3CCCC3)cc1S2(=O)=O	none (no result: BCLXL inh, MEX-5 binding)
CCOc1ccc(N2C(=O)CC(N)C2=O)cc1 (stereo not given)	E coli Lon inh 18.2 | eLon confirm inactive
CCN1CCN(C(=O)CSCc2nc(-c3ccc(OC)c(OC)c3)oc2C)CC1	E coli Lon inh 15.1 | eLon confirm inactive
Cc1cc(C)n2nc3nc4c(cc3c2n1)CCCC4	GLD-1 TGE inh 38.5, BCLXL inh 111.0, E coli Lon inh 55.8 | eLon confirm inactive
O=C(CCc1nc2ccccc2[nH]1)Nc1ccccc1F	E coli Lon inh 14 | eLon confirm inactive
O=C(COc1ccc(S(=O)(=O)N2CCOCC2)cc1)NCCc1ccc(Cl)cc1	none (no result: GLD-1 TGE inh, BCLXL inh, MEX-5 binding, Keap1-Nrf2 PPI, C-LANA FP)
COc1ccc(CCNC(=O)c2ccc3c(c2)N(Cc2ccc(F)cc2)CCS3)c(OC)c1	E coli Lon inh 18 | eLon confirm inactive
O=C(Cc1c(F)cccc1Cl)Nc1ccccc1-c1ccccc1	E coli Lon inh 20.2 | eLon confirm inactive
CCCCn1c(N)c(NCc2ccccc2OC)c(=O)[nH]c1=O	none
Oc1ccc(Nc2ccc3ccccc3c2)cc1	none (no result: GLD-1 TGE inh, BCLXL inh, MEX-5 binding, Keap1-Nrf2 PPI, C-LANA FP)
COc1ccc(CCNC(=O)c2ccc(OC)c(OC)c2)cc1OC	none

Bioassay records as filed in PubChem BioAssay.
